High-throughput results as filed in PubChem BioAssay.
In the library only some 2.7% were active in any assay of this set; here they are far more common.
Peg3 promoter = Peg3 promoter activity inhibition. HeLa PEG-Prom luciferase reporter, luminescence, overnight. inhibition, % at 20 µM. 360,000 compounds, 1.7% hits;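 active = inhibition of at least 50% at 20 µM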
KKLEB tox = CF airway cell cytotoxicity counter-screen; 360,000 compounds, 0.36% hits; KKLEB CF airway cells viability, ATPlite luminescence, overnight; hits give low values; cells stimulated with P. aeruginosa culture filtrate; activity change (cytotoxicity), % at 5 µM; AID 602141;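 active = corrected activity change at or below -50% at 5 µM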
TRPM1 prom inh = inhibitors of MITF-driven TRPM1 promoter in melanoma cells; SK-MEL-5 TRPM1 promoter luciferase, 24 h; inhibition, % at 12.5 µM; 330,000 compounds, 0.83% hits; AID 488899;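 active = mean inhibition across replicates of 60% or more, whatever share of single replicates reaches that level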
Shn3 3UTR inh = Schnurri-3 reporter inhibition in Clone20 osteoblasts. Clone20 osteoblast Shn3 3'UTR firefly luciferase, 24 h. inhibition, % at 12.5 µM. 360,000 compounds, 0.52% hits;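 active = mean inhibition of at least 75% with every replicate also reaching 75%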
HIF-2a inh = blocks HIF-2a reporter activity. 786-0 RCC cells HIF-2a reporter, luciferase luminescence, overnight. inhibition, % at 18.8 µM. 360,000 compounds, 0.72% hits;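 active = inhibition of the luminescence signal of 40% or more relative to plate controls, in a single-dose primary screen at 18.75 µM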
CF NFkB block = cystic fibrosis NF-kB activation inhibition | KKLEB NF-kB-GFP reporter, PAF-induced, GFP fluorescence overnight | 360,000 compounds, 0.86% hits | AID 588850 | inhibition, % at 5 µM;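 active = at least 50% inhibition at 5 µM, scaled per plate between neutral and stimulator controls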;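 note: PAF is a Pseudomonas aeruginosa culture filtrate used as stimulus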
Mdm2 MdmX conf = confirmation of inhibitors of human Mdm2/MdmX interaction, set 2; shares compounds with HIF-2a inh; SaOS-2 split-luciferase Mdm2/MdmX complementation, luminescence; inhibition, % at 8 µM; 740 compounds, 99% hits;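 active = mean inhibition of the luminescence signal across two replicates at or above 26 percent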
Target sequence (O15151 whole entry, looked up): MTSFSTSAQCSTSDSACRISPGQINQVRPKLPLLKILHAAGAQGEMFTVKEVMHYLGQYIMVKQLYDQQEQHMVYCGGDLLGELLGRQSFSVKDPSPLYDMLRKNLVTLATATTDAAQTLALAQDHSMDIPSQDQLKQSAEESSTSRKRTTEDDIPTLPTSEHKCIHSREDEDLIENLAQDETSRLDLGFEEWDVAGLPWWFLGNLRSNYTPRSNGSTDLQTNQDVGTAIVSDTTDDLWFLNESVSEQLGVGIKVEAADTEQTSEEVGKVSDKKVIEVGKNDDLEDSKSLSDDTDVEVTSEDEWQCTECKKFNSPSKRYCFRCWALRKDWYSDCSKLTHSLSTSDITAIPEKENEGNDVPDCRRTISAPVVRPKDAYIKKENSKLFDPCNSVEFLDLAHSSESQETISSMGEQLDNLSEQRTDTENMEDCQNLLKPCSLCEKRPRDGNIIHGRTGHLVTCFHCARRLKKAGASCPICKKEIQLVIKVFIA
Target sequence (Q00987 whole entry, looked up): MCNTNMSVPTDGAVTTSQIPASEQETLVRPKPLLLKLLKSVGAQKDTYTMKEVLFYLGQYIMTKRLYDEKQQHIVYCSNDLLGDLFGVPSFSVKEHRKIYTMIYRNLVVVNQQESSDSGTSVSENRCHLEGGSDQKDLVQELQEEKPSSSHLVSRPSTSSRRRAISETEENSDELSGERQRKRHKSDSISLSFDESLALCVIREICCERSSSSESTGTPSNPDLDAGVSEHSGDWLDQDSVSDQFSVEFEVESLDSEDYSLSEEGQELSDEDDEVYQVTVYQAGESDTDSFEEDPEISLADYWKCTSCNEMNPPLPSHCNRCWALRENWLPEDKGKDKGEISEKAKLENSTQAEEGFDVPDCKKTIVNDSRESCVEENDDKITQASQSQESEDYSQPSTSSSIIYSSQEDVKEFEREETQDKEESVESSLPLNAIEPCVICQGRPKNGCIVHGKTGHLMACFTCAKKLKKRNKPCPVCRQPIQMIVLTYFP
HIF-2a conf = confirmation of HIF-2a inhibitors; shares compounds with HIF-2a inh; 786-0 RCC cells, HIF-2a luciferase reporter luminescence, overnight; inhibition, % at 18.8 µM; 1,800 compounds, 56% hits; AID 651580;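 active = mean inhibition across four replicates of at least 40 percent at the single tested concentration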
HIF-1a counter = counter-screen for HIF-2a inhibitors: HIF-1a inhibition in MiaPaCa-2 cells. shares compounds with HIF-2a inh. MiaPaCa-2 HIF-1a luciferase reporter, desferoxamine, overnight. inhibition, % at 18.8 µM. 1,800 compounds, 72% hits;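 active = mean inhibition of the reporter signal across four replicates at the single tested dose of 50% or more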
Each line names hits and unclear results; the compound was inactive in the other large screens (follow-up assays come after a bar, where shown).

Cc1nc2cc(-c3ccccc3)nn2c(C)c1CCC(=O)NCc1ccco1	HIF-2a inh 68.9 | HIF-2a conf 79.3 | HIF-1a counter inactive
COC(=O)CCCNC(=O)CCc1nnc(-c2ccc(-c3ccccc3)cc2)o1	HIF-2a inh 48.2 | HIF-2a conf 52.4 | HIF-1a counter inactive
COc1ccc(OC)c(C(=O)NC(CC(N)=O)c2ccc(NCCN3CCCCC3)c([N+](=O)[O-])c2)c1 (centres undefined)	none
CCOc1ccc(OCCC(=O)OCC(=O)Nc2cc(OCC)c(N3CCOCC3)cc2OCC)cc1	none
C[C@H]1CN([C@@H](C)CO)S(=O)(=O)c2ccc(Br)cc2O[C@@H]1CN(C)C(=O)CCN1CCCCC1	none (no result: TRPM1 prom inh)
O=C(/C=C/c1cccc(Cl)c1)c1ccc([N+](=O)[O-])o1	Peg3 promoter 99, TRPM1 prom inh 98, Shn3 3UTR inh 95, HIF-2a inh 97, CF NFkB block 87 | Mdm2 MdmX conf 102
O=[N+]([O-])c1cccc(S(=O)(=O)/N=C(/Nc2ccccc2)c2ccccc2)c1	none
CC(C)(C)c1ccc(/C=C/C(=O)NCCCN2CCOCC2)cc1	HIF-2a inh 48 | HIF-2a conf inactive | HIF-1a counter inactive
C=C1C(=O)[C@]23C[C@H]1CCC2[C@]1(C)CCC[C@@](C)(C(=O)O)C1C[C@@H]3O (some centres undefined)	Peg3 promoter 99.4, KKLEB tox -82.8, Shn3 3UTR inh 88.9, HIF-2a inh 87.7, CF NFkB block 92.6 (no result: TRPM1 prom inh) | HIF-2a conf 91.0 | HIF-1a counter 104.2
CCOC(=O)c1c(NC(=O)c2c(-c3ccccc3)noc2C)sc(C)c1-c1ccccc1	none | Mdm2 MdmX conf 102
CN(C)CCCNC(=O)c1ccc(-c2nc(-c3ccc(Cl)cc3)cs2)cc1	Peg3 promoter 103, TRPM1 prom inh 83, HIF-2a inh 88 | HIF-2a conf inactive | HIF-1a counter 106
CC(=O)Nc1ccc(OCC(=O)c2cc(C)ccc2C)cc1	none
CCSc1ncc(Cl)c(C(=O)Nc2ccccc2OC)n1	none
O=c1[nH]c(CSc2nc3ccccc3s2)nc2ccccc12	none
COc1cc(CCC(=O)N2CCN(c3cccc(C)c3C)CC2)cc(OC)c1OC	none
CCOC(=O)CCS(=O)(=O)c1nc(-c2ccccc2)cc(C(F)(F)F)n1	Peg3 promoter 113.5, KKLEB tox -77.4, TRPM1 prom inh 85.1, Shn3 3UTR inh 97.6, HIF-2a inh 94.5, CF NFkB block 85.6 | Mdm2 MdmX conf 103.0
COc1ccc(C(=O)NCCSc2ccccc2)cc1OC	none
COc1cccc2c1Oc1ncccc1N(C(=O)CCC(=O)NCc1cccc(C)c1)C2	none
Cc1ccc(OCc2cc(C(=O)N3CCC(C(O)C(C)C)CC3)no2)cc1C (centres undefined)	none
O=S1(=O)N[C@H](Cc2ccccc2)COc2cc(N3CCN(Cc4ccccc4F)CC3)ccc21	none (no result: Peg3 promoter, KKLEB tox, TRPM1 prom inh, Shn3 3UTR inh, CF NFkB block)
c1c2c(cc3sc(N4CCOCC4)nc13)OCCO2	HIF-2a inh 55.0 | HIF-2a conf 63.0 | HIF-1a counter inactive
CSc1nnc(-c2sc3cc(C(F)(F)F)cnc3c2-c2ccccc2)n1C	HIF-2a inh 41 | HIF-2a conf inactive | HIF-1a counter 55
COCC(=O)N1CCC(Oc2ccc(C(=O)NC3Cc4ccccc4C3)cc2)CC1	HIF-2a inh 44.4 | HIF-2a conf 42.9 | HIF-1a counter inactive
COc1ccc(/C=C/C(=O)N2CCN(c3ccccn3)CC2)cc1OC	none
